Screening results deposited in PubChem by National Center for Advancing Translational Sciences (NCATS).
FBPA Giardia inh: qHTS Assay for Inhibitors of Fructose-1,6-bisphosphate Aldolase from Giardia Lamblia. AID 2451, 2010. 0.71% of 290,000 active. Potency, µM (series often up to 59.6 µM), without a hit: top-dose activity, negative = inhibition, actives largely listed as inhibitors. purified Giardia FBPA. A8B2U2; note: potency is the fitted concentration of half-maximal effect; % is set by controls: 0 for no effect and ±100 for the full control effect; nearly all actives have a fitted effect of over 55% in size
Target sequence (A8B2U2 whole entry, looked up): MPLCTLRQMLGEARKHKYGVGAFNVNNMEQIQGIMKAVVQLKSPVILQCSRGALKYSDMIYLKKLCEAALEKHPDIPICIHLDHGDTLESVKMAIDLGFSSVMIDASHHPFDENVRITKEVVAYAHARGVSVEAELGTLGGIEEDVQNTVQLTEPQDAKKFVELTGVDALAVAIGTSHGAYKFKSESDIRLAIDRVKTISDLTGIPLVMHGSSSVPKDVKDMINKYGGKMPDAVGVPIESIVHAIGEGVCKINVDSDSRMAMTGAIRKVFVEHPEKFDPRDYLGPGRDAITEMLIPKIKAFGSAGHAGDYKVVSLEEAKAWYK
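Giardia FBPA (40 nM reagent) was preincubated 10 min at RT with compound (up to 57.5 uM final), then substrate plus GAPDH/TPI/NAD/arsenate coupling system with diaphorase/resazurin was added; resorufin fluorescence (525/598 nm) was read after 20 min.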
LmPK inhibitor: qHTS Assay for Inhibitors of Leishmania Mexicana Pyruvate Kinase (LmPK); Potency, µM (series often up to 57.5 µM), inactives show at the highest dose activity change, negative = inhibition, usual class: inhibitors; 0.37% of 290,000 active; purified LmPK, Kinase-Glo ATP luminescence, 1 h; Q27686; note: potency is the fitted concentration of half-maximal effect; % is set by controls: 0 for no effect and ±100 for the full control effect
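qHTS format; LmPK 0.1 nM; substrates PEP 0.5 mM and ADP 0.1 mM. One-hour room-temperature incubation, then coupled luciferase luminescence; 0.5 nM enzyme wells mark activation.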
NS1 function inh: qHTS Assay for Inhibitors of Influenza NS1 Protein Function; Potency, µM (titrated, usually from 46.1 µM), for the others: at the highest dose activity, positive = more growth; 0.4% of 270,000 active; AID 2326, 2010; calls by dose curve; note: potency is the fitted concentration of half-maximal effect; actives are rising curves; nearly all actives have a fitted effect of over 50% in size
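In this qHTS, NS1 from influenza A is expressed in budding yeast, where it slows growth. Cells are switched from glucose to 2% galactose medium (pH 6.0, -URA), treated with compound, and growth recovery is read at OD600.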
Cycloheximide cs: Cycloheximide Counterscreen for Small Molecule Inhibitors of Shiga Toxin | cell reporter, cycloheximide protein synthesis inhibition counterscreen | 12% of 300,000 active | max response, %; in the data active = max response mostly above about 13%, no sharp cut-off; inactive = mostly below about 14%; note: read at 38.3 µM for the half of the compounds with a filed dose; 0% is about no effect
Shiga toxin inh: A qHTS for Small Molecule Inhibitors of Shiga Toxin; 9.2% of 290,000 active; inhibition, % at 38.7 µM; Vero cells, Shiga toxin protein synthesis inhibition reporter; in the data active = inhibition mostly above about 28%, no sharp cut-off; inactive = mostly below about 43%; note: 0% is about no effect
* hit, by the source's call; ? = inconclusive; . = no result shown; [ ] = another dose, or the depositor's remark. Compounds with a hit are over-represented: about 14% of the library has one in this group of screens. Unless noted, calls come from the whole dose curve; as a rule, active = well fitted curve in the direction sought with a large enough effect; inconclusive = small, poorly fitted or top-dose-only effect, or another doubt; inactive = no such curve, though single readings can be large; an effect the other way counts as inactive or inconclusive.

SMILES	FBPA Giardia inh	LmPK inhibitor	NS1 function inh	Cycloheximide cs	Shiga toxin inh
COc1cc(/C=N/N=C(\N)c2nonc2N)cc(OC)c1O	-17%	-28%	0%	47*	79*
CCN(C(=O)C1CCCCC1)c1nnc(-c2cccnc2)s1	12%	1%	-47%	12	-3
CC1=NN(C(=O)c2ccncc2)C(=O)[C@@H]1N=Nc1ccc2ccccc2c1	.	.	-33%	.	.
COc1ccc2[nH]c(=O)c(CNc3cc(C)ccc3C)cc2c1	?	4%	-1%	14*	43*
ClCc1csc(-c2ccc(Cl)cc2)n1	0%	-4%	-1%	-1	18
COc1ccc(C(=O)Nc2cccc(C(=O)N/N=C/c3ccc(OC)cc3OC)c2)cc1	.	-2%	-10%	39*	47
O=C(N/N=C/c1cn(-c2ccccc2)nc1-c1ccc(F)cc1)c1ccc2c(c1)OCO2	-2%	-2%	?	18*	79*
O=C(Nc1cccc(C(=O)O)c1)Nc1cccc2ccccc12	6%	-4%	3%	21*	29
CCC(C)[C@H](NS(=O)(=O)c1ccc(C)cc1)C(=O)N1CCC(C(=O)N2CCC(C(=O)OC)CC2)CC1 (stereo partly specified)	-3%	1%	-22%	-1	10
O=C(Nc1cccc(F)c1)c1ccc(-c2ccccc2C(F)(F)F)o1	-5%	-19%	-61%	31*	50*
O=C1C(=O)N(CCCN2CCOCC2)C(c2ccc(F)cc2)/C1=C(\O)c1ccc2c(c1)OCCO2 (stereo unspecified)	.	-14%	-4%	9	25
Cc1cccc(C(=O)Nc2cc(=O)n(C)c(=O)n2C)c1	-1%	-5%	1%	-4	-13
COc1ccc2c(Cl)c(C(=O)NN)sc2c1	10%	-1%	8%	25	27
CCc1cc2c(=O)oc(-c3ccccc3F)nc2s1	-4%	-1%	-91%	14*	.
COCCN1CCn2c(nc3cc(NC(=O)c4cccs4)ccc32)C1	-11%	2%	?	23	47
CC(=O)c1sc(N/N=C\c2cccc(Br)c2)nc1C	-11%	1%	-24%	67*	85*
Cc1cc(C(=O)Nc2cnc3ccccc3c2)ccc1[N+](=O)[O-]	0%	-2%	.	53*	131*
COc1ccc(C(=O)NCc2ccccc2)cc1Br	-1%	1%	3%	-1	-8
Cc1cc(C)n2nc(SCC(=O)NC3CCCC(C)C3C)nc2n1 (stereo unspecified)	0%	2%	7%	18	0
Cc1ccc(-n2c(C)csc2=N)cc1	-13%	-4%	-6%	56*	55*
CCc1nnc2c3cnn(-c4ccccc4)c3ncn12	-3%	-6%	-6%	28*	67*
COc1cccc(/C=C2\SC(=S)N(CCC(=O)NCCc3ccc(O)cc3)C2=O)c1	-8%	4%	2%	9	16
CCn1c(C)cc(/C=C2/SC(=O)N(C(C)C(=O)OC)C2=O)c1C (stereo unspecified)	-12%	0%	0%	48*	106*
CC(=O)CCC(=O)N1CCCC(CNC(=O)c2ccc(-c3ccccc3)cc2)C1 (stereo unspecified)	-8%	1%	-4%	21*	42*
O=c1[nH]c(CSc2ccccn2)nc2ccccc12	-1%	-16%	.	43*	119*
SMILES	FBPA Giardia inh	LmPK inhibitor	NS1 function inh	Cycloheximide cs	Shiga toxin inh
Cc1ccc2nc(SC(C)C(=O)N3CCCCC3)[nH]c2c1 (stereo unspecified)	-8%	6%	.	35*	105
CC(C)CC(C(=O)O)C(C)CC(=O)Nc1ccn(-c2ccccc2)n1 (stereo unspecified)	12%	5%	14%	-5	2
Cc1ccccc1-c1ncc(CN2CCN(C3CCCCC3)C(CCO)C2)cn1 (stereo unspecified)	4%	-3%	1%	22*	16
CN1CCC[C@H](C(=O)OCC(=O)[C@]2(O)CC[C@@H]3[C@H]4CCC5=CC(=O)CC[C@@]5(C)[C@H]4[C@@H](O)C[C@]32C)C1	.	.	-6%	.	.
O=C(Nc1ccc2ccccc2c1)c1onc2c1CCCC2	-5%	-12%	-8%	28*	64*
Cc1ccc(O)c(CCc2ccc(O)cc2)n1	-7%	-3%	10%	8	9
